Inconclusive results are not listed. The source made the active and inactive calls. Calls come from the whole dose curve; as a rule, active = well fitted inhibition curve with a large enough effect; inconclusive = small, poorly fitted or top-dose-only effect; inactive = flat fitted curve, though single readings scatter.
biological target: Microtubule-associated protein tau (Homo sapiens) (UniProt P10636); assay: Confirmation Concentration-Response Assay for Inhibitors of Tau Fibril Formation, Thioflavin T Binding; settings: recombinant tau K18 P301L heparin fibrillization, ThT fluorescence; series mostly up to 100 µM; activity change, negative = inhibition: at the top concentration
Summary of the method: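 Heparin (20 uM final) induced fibrillization of human tau K18 P301L (15 uM unlabeled plus 0.24 uM Alexa 594-labeled, final) in 100 mM sodium acetate pH 7 with compound, 6 hr at 37 C. ThT (30 uM final) added, read after 1 hr (ex 450, em 510 nm).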

Sequence of Microtubule-associated protein tau (Homo sapiens) (P10636 561-689 P618L limits assumed): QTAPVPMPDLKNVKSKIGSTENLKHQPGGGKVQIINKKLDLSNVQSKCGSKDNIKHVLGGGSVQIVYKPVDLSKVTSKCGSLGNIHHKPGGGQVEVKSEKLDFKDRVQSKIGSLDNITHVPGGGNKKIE

Potency, active:
O=S(=O)(c1ccc2nc(-c3ccco3)c(-c3ccco3)nc2c1)N1CCOCC1 4.47 µM, O=C(O)CC1S/C(=N/N=C/c2ccc(-c3ccc(Cl)cc3[N+](=O)[O-])o2)NC1=O (stereo not given) 1.58 µM, CCc1ccc(S(=O)(=O)Nc2cc(SCC(=O)O)c(O)c3ccccc23)cc1 5.62 µM, O=C(Nc1ccc(-c2nc3ccccc3o2)cc1)c1ccc(N2CCOCC2)c([N+](=O)[O-])c1 1.12 µM, Cn1ncc(Cl)c1C(=O)Nc1cccc(Cl)c1 44.7 µM, CCOC(=O)c1nn(-c2cccc(C(F)(F)F)c2)c(=O)c2c(N)scc12 0.891 µM, Nc1scc2c(C(=O)NCc3ccccc3)nn(-c3ccccc3)c(=O)c12 7.08 µM, NC(=O)c1nn(-c2ccccc2)c(=O)c2c(N)scc12 4.47 µM

Activity change, negative = inhibition, inactive:
COC(=O)CSc1nc2ccc(NC(=O)CSc3nnnn3Cc3ccccc3)cc2s1 -10.2%, CC(=O)Nc1sc(C)c2cnn(-c3ccccc3)c(=O)c12 -10.9% [at 57.1 µM], CC1CCc2c(sc(NC(=O)Cc3ccccc3)c2C(=O)Nc2ccc(Cl)cc2)C1 (stereo not given) -7.58% [at 57.1 µM], Cc1ccc(N(C)S(=O)(=O)c2nnc(NC(=O)C3CCCCC3)s2)cc1 0.45%, COc1cccc(/C=C2/SC(=S)N(CC(=O)Nc3nccs3)C2=O)c1 -10.2% [at 57.1 µM], COc1c(Cl)cccc1NC(=O)c1c(NC(=O)Cc2ccccc2)sc2c1CCCC2 -15.4% [at 57.1 µM], O=C(Cc1ccccc1)Nc1sc2c(c1C(=O)Nc1ccc(Br)cc1)CCCC2 2.19% [at 57.1 µM]

— PubChem BioAssay AID1558 (National Center for Advancing Translational Sciences (NCATS), 2009)
